# Screening data: PubChem, National Center for Advancing Translational Sciences (NCATS)
# Pol eta inh: inhibitors of human DNA polymerase eta. AID 588591. 1.2% of 390,000 active. Potency, µM (series often up to 114 µM), without a hit: top-dose activity change, negative = inhibition, most hits filed as inhibitors. recombinant Pol eta, fluorescent DNA replication assay. Q9Y253; also: potency is read from the fitted curve at half-maximal effect; % is scaled to controls: 0 for no effect and ±100 for the full control effect
#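 Fluorescent replication assay: 50 nM final substrate added after a 15 min room-temperature compound preincubation with 10 nM enzyme. Signal taken at 0 min and again at 10 min.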
# Pol iota inh: DNA polymerase iota (human) inhibition | Pol iota fluorescent replication assay, 10 min | Q9UNA4 | Potency, µM (series often up to 115 µM), for the others: at the top dose activity, negative = inhibition, usual class: inhibitors | 1% of 390,000 active | AID 588590; also: potency is read from the fitted curve at half-maximal effect
#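 Pol iota at 10 nM preincubated 15 min with compounds at room temperature; reaction started with fluorescent substrate, 50 nM final. Fluorescence read kinetically at 0 and 10 min; buffer-only wells as negative control.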
# PI5P4K alpha inh: PI5P4K alpha (human) kinase inhibition; P48426; PI5P4Kalpha enzyme, ADP-Glo luminescence, 60 min; stronger effect = lower value; max response, %; 1.2% of 330,000 active; AID 652105; active = max response of -50% or lower; inconclusive = between -30% and -50%; inactive = -30% or higher; also: value at the top dose of about 77 µM; % is scaled to controls: 0 for no effect and ±100 for the full control effect
# Target sequence (P48426 whole entry, looked up): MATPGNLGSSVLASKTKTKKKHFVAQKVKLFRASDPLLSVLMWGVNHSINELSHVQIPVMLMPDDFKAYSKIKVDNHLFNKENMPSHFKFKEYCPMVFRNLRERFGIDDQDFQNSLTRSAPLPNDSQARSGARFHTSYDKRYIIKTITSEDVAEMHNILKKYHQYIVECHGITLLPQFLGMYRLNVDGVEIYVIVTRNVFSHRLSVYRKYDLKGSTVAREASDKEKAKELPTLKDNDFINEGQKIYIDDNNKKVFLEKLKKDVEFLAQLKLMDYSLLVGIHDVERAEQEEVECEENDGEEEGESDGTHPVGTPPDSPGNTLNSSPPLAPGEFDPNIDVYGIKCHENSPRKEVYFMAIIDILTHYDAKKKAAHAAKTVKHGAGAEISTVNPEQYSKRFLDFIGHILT
#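 Reactions run in 0.038 M HEPES pH 7.4, 0.28 mM EGTA, 0.1% CHAPS and 5% DMSO, with PI5P4Kalpha, substrate, compound and 5 microM ATP final, one hour at room temperature. Readout is ADP-Glo luminescence.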
# ALOX12 inh: ALOX12 (human) lipoxygenase inhibition; AID 1671190; purified 12hLO, xylenol orange hydroperoxide absorbance; 1.1% of 580,000 active; Potency, µM (top dose mostly 108 µM), without a hit: at the highest dose activity change, negative = inhibition, actives largely listed as inhibitors; also: potency is read from the fitted curve at half-maximal effect; % is scaled to controls: 0 for no effect and ±100 for the full control effect
#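 Purified human 12hLO (150 nM final) in 25 mM Hepes, 0.01% Triton X-100, pH 7.0 was preincubated 15 min at room temperature with compound. Then 40 uM arachidonic acid was added, 30 min. Hydroperoxide was read by Fe-XO absorbance ratio 573/405 nm.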
# Pol kappa inh: blocks human DNA polymerase kappa activity; Potency, µM (doses to about 107 µM), for inactives: at the top dose activity, negative = inhibition, most hits filed as inhibitors; 0.53% of 400,000 active; AID 588579; purified Pol kappa, fluorescent DNA synthesis assay, 10 min; Q9UBT6; also: potency is read from the fitted curve at half-maximal effect; % is scaled to controls: 0 for no effect and ±100 for the full control effect
#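 Readout: fluorescence, taken kinetically at 0 and 10 min. Conditions: 10 nM Pol kappa, 15 min RT compound preincubation, 50 nM substrate final. Controls: enzyme-free buffer wells.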
# Pol beta inh: blocks human DNA polymerase beta activity. 1.3% of 340,000 active. Pol beta primer extension/strand displacement, fluorescence kinetic. P06746. Potency, µM (titrated, usually from 114 µM), without a hit: top-dose activity change, negative = inhibition, most hits filed as inhibitors; also: potency is read from the fitted curve at half-maximal effect; % is scaled to controls: 0 for no effect and ±100 for the full control effect
#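 Preincubation: enzyme (10 nM) with compound, 15 min, RT. Reaction: substrate added to 50 nM final. Reads: 0 and 10 min. Analysis: normalized, Hill fit.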
# Active calls of the source: *; ? = inconclusive; / = no result given; [ ] = dose if it differs, or a comment. Hits are enriched below; roughly 2.9% of the tested compounds scored in any of these assays. Unless noted, calls follow the shape of the dose curve; as a rule, active = well fitted inhibition curve with a large enough effect; inconclusive = small, poorly fitted or top-dose-only effect, or another doubt; inactive = no such curve, though single readings can be large or run the other way.
SMILES,Pol eta inh,Pol iota inh,PI5P4K alpha inh,ALOX12 inh,Pol kappa inh,Pol beta inh
Cc1ccccc1CC(=O)N1CCC2(CC1)N(c1ccccc1)C(=O)CS2(=O)=O,/,/,/,34%,/,/
COc1ccc(-c2cc(-c3ccc(Cl)cc3)c(C#N)c(SCC(=O)O)n2)cc1,4%,-14%,-12,?,-3%,32µM*
CCOC(=O)c1cc2c(=O)n3ccccc3nc2n(Cc2ccco2)c1=NC(=O)c1cccc(Br)c1,1%,40µM*,/,?,2%[60.1 µM],22µM*
Cn1ccnc1C(=O)c1ccc(NC(=O)C(=O)NC2CCCCC2)cc1,/,/,/,5%,/,/
CCOc1ccc(CNC(=O)CCCn2nc(C)c3sc4ccccc4c3c2=O)cc1,-2%,89µM*,/,0%,-27%,-25%
NC(=O)COc1c(Cl)cc(Cl)cc1Cl,/,/,/,-14%,/,/
Nc1nc(-c2ccco2)c(-c2ccco2)s1,?,?,?,?,-13%,?
COc1ccc2nc(C)c(C(=O)NCc3cccnc3-n3cncn3)cc2c1,/,/,/,-9%,/,/
Cc1ncsc1CN1CCCN(Cc2ccncc2)C(c2ccccc2)CC(=O)NCC1 (configuration not stated),/,/,/,74%,/,/
COc1ccccc1Nc1nc(-c2ccc3c(c2)CCC(=O)N3)cs1,/,/,/,10µM*,/,/
COC(=O)Cc1csc(NC(=O)Cc2c(C)c3cc(Cl)c(O)cc3oc2=O)n1,/,/,/,-2%,/,/
CCOC(=O)CSC1=NC(=O)/C(=C/c2ccc(Br)cc2)S1,-6%,-8%,-55*,40µM*,3%,6%
O=C1c2ccccc2-c2onc3ccc(NCCCn4ccnc4)c1c23,79µM*,?,/,/,20µM*,25µM*
CC(C)CCNc1nc(-c2ccc3c(c2)NC(=O)CO3)cs1,/,/,/,16%,/,/
CC(C)NC(=O)c1cc2cc(Br)ccc2[nH]1,/,/,/,4%,/,/
O=C(NCCn1cccc1-c1nc(-c2ccc3c(c2)OCO3)no1)c1ccc(Cl)cc1,/,/,/,13µM*,/,/
COCCCN=C(c1ccco1)n1c(=S)nc(-c2ccco2)n(CCCOC)c1=S,-5%,20µM*,/,?,?,35µM*
COc1ccc(CCNC(=O)c2ccccc2Cl)cc1OC,-11%,6%,0,2%,9%,-3%
COc1ccc(N=C2NC(=O)/C(=C/C=C/c3ccccc3)S2)cc1,-16%,142%,-1,248%,-5%,37%
CCOc1ccc(C(=O)Nc2ccc(-c3nc4cc(C)ccc4o3)cc2)cc1,-16%,-19%,/,23%,-5%[60.1 µM],8%
CC(=O)Nc1cc2c(cc1C(=O)c1ccccc1)OCCO2,-18%,0%,0,112%,0%,24%
COc1ccc(NC(=O)Cn2nnc(C(=O)NCCc3ccccc3)c2N)cc1,-26%,35µM*,4,0%,-34%,25µM*
O=C(NCCc1c[nH]c2ccccc12)c1ccc2nc[nH]c2c1,50µM*,?,?,-20%,-22%,/
COc1ccc2cc(/C=C3\SC(=S)NC3=O)c(N3CCOCC3)nc2c1,20µM*,-6%,-62*,?,-25%,?
Cc1nc2scc(C)n2c(=O)c1S(=O)(=O)Nc1ccc(N2CCN(S(C)(=O)=O)CC2)cc1,?,50µM*,-5,6%,-11%,?
SMILES,Pol eta inh,Pol iota inh,PI5P4K alpha inh,ALOX12 inh,Pol kappa inh,Pol beta inh
C=C(C)CSC1=C(C#N)C(c2ccccc2Cl)CC(=O)N1 (configuration not stated),-16%,7%,-26,22µM*,-5%,24%
CCC(C)(C)C1CCc2c(sc(NC(=O)C3c4ccccc4Oc4ccccc43)c2C(N)=O)C1 (configuration not stated),-6%,-2%,/,0%,-22%,1%
COC(=O)C1=C(C)NC(=O)NC1c1ccc(-c2ccc(Cl)cc2)o1 (configuration not stated),-8%,10%,-8,-25%,-11%,-10%
O=C(Nc1ccc([N+](=O)[O-])cc1)C(=O)Nc1cccc(C(=O)O)c1,-7%,32%,-60*,-2%,5%,-20%
N#Cc1ccc(-c2cccnc2)nc1SCC(=O)Nc1sc2c(c1C#N)CCC2,79µM*,14µM*,/,-17%,79µM*,?
Cc1cc(S(=O)(=O)c2cc3ccccc3oc2=O)ccc1F,/,/,/,-6%,/,/
Cc1ccc(CN(C)C(=O)Cn2cnc3c2c(=O)n(C)c(=O)n3C)c(C)c1,/,/,/,2%,/,/
O=C(O)c1cccc(NC(=S)NC(NC(=O)c2cccc([N+](=O)[O-])c2)C(Cl)(Cl)Cl)c1 (configuration not stated),56µM*,11%,1,?,-9%,?
CCOC(=O)c1nc2sc3c(c2c(=O)[nH]1)CCCC3,8%,11%,-13,0%,1%,-12%
CCN(Cc1ccccc1)c1ccc(/C=N/NC(=S)NC(C)C)cc1,-14%,5%,4,45µM*,-6%,1%
CC(C)c1ccc(OCC(=O)NC(Cc2c[nH]c3ccccc23)C(=O)O)cc1 (configuration not stated),-9%,13%,5,?,0%,-4%
Cc1ccc(C)n1-c1ccc(C(=O)NN)cc1,-14%,16µM*,?,-1%,?,13%
Cc1c(Cl)cccc1N=Cc1ccc([N+](=O)[O-])s1,89µM*,35µM*,/,-6%,-17%,?
O=C(CSc1nnc(SCc2ccc(Cl)cc2)s1)N/N=C/c1ccc(Cl)cc1Cl,-10%,-13%,-1,26%,-11%,1%
CC1=NN(Cc2ccccc2)C(=O)C1C(c1ccccc1)C(C#N)C#N (configuration not stated),4%,?,/,18%,0%,32%
O=C(Nc1ccccc1)Nc1cccc2ccccc12,-6%,14%,10,-5%,-14%,5%
O=[N+]([O-])c1ccc(-c2csc(Nc3ccccc3)n2)cc1,/,25%,/,/,4%,/
CS(=O)(=O)N1Cc2ccccc2CC1C(=O)OCC(=O)Nc1ccc2ccccc2c1 (configuration not stated),?,?,/,-4%,?,3.2µM*
CN(Cc1ccco1)C(=O)c1nn(Cc2ccccc2)c(=O)c2ccccc12,/,/,/,-18%,/,/
O=C1/C(=C/c2ccco2)SC(=S)N1CCC(=O)N1CCCCC1CCO (configuration not stated),22µM*,15%,?,45µM*,11%,?
COc1ccc(Br)cc1C1Nc2cccc3cccc(c23)N1,-19%,53%,5,-6%,-2%,79µM*
Cc1cc(CS(=O)(=O)Cc2ccc(F)cc2Cl)no1,/,/,/,23%,/,/
CCCN(CC(=O)Nc1ccccc1C)C(=O)Cc1coc2cc(C)ccc12,?,?,-26,?,-15%,40µM*
CCOC(=O)Cc1[nH]nc2c1C(C1C=CCCC1)C(C#N)=C(N)O2 (configuration not stated),?,?,-51*,0%,-5%,?
